# Legend:
# Test in all cases: PBM binding z-score (relative to random genomic background probes); higher = stronger binding; sequences stand for … in GC…GCGATTGACAGCGTAGAATGAAGG
# [1] = tested on: PPARg:RXRa DBDmut IVT, anti-RXR (DBD mutation: RXRa K156A/R161A, NR concentration 270 nM, RXRa partner concentration 90 nM)
# How it was run: (§1)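 Regression normalization was applied to scanned fluorescence from custom Agilent 4×180K protein-binding microarrays. Before scanning, arrays were incubated 1 h with ligand-free nuclear receptor dimers, and binding was detected with antibodies against each partner (one per run). Binding z-scores use the random background probes as reference.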
# [2] = tested on: PPARg:RXRa IVT, anti-PPARg (NR concentration 270 nM, RXRa partner concentration 90 nM)
# How it was run: as §1
# [3] = tested on: PPARg DBDmut:RXRa IVT, anti-PPARg (DBD mutation: PPARg1 K132A/R137A, NR concentration 270 nM, RXRa partner concentration 90 nM)
# How it was run: as §1
# [4] = tested on: PPARg DBDmut IVT, anti-PPARg (DBD mutation: PPARg1 K132A/R137A, NR concentration 270 nM)
# How it was run: as §1
# [5] = tested on: PPARg homodimer (NR concentration 180 nM)
# How it was run: as §1
# [6] = tested on: PXR:RXRa (NR concentration 270 nM, RXRa partner concentration 90 nM)
# How it was run: as §1
# [7] = tested on: PXR homodimer (NR concentration 270 nM)
# How it was run: as §1
# [8] = tested on: RARa:RXR (NR concentration 270 nM, RXRa partner concentration 90 nM)
# How it was run: as §1
# [9] = tested on: RARa homodimer (NR concentration 270 nM)
# How it was run: as §1
# [10] = tested on: RARb:RXRa (NR concentration 270 nM, RXRa partner concentration 90 nM)
# How it was run: as §1
Sequence,PBM binding z-score [1],PBM binding z-score [2],PBM binding z-score [3],PBM binding z-score [4],PBM binding z-score [5],PBM binding z-score [6],PBM binding z-score [7],PBM binding z-score [8],PBM binding z-score [9],PBM binding z-score [10]
GGAACGAGGGCGTTCGAGTTGATAGCATGGCGAT,1.14,0.591,-1.48,-0.922,-0.718,1.88,0.811,0.317,-0.727,0.422
GCTTGTAGATCAAGGTTAAGCAAGACTAAGCTAA,1.5,1.36,-0.46,-0.377,0.0849,0.191,-0.43,1.07,-0.348,0.844
CCTTACGGGCCACTCCAGGTTATAGCATCGGAGT,0.503,0.46,-1.12,-0.87,0.232,0.0123,0.0587,0.0279,0.0434,0.496
ATCTCTAGGTAAGGATAGTTCAGTGAATGCAAAT,1.23,1.1,0.846,0.942,0.983,0.619,0.997,0.17,1.04,0.741
CCTATTAGTTGACCATAAGGGCACCCGAAGCTCG,-0.198,0.504,0.132,0.825,1.88,0.521,0.781,0.981,1.56,1.2
TCTTGTTGATCAGCAGGTTAAGAAAGCTGGCCAA,1.56,0.0637,-0.302,-0.327,-0.0408,0.332,-0.115,0.447,-0.41,0.288
TCTAGCAGGCTAGAGGGTCACTCAAGAGGTACGG,0.497,0.41,-0.174,-0.574,0.731,1.48,-0.354,2.02,-0.017,1.93
GCGACTGGGGCATCAGCAGGTTCCCATAACTTAA,3.91,2.88,-0.996,-0.982,-0.276,-0.549,-0.571,-0.272,-0.565,0.421
GCTGTTAGGTCAACTGATGGTCAGCTAAAGCTCG,4.04,2.94,0.716,0.227,3.51,2.32,-0.291,3.69,0.121,4.4
ATCCCTAGGTAAAGATAGTTCAGTGAATGCAAAT,-0.0456,0.0928,0.379,0.507,0.544,1.12,0.666,0.665,1.04,0.863
TCATATAGGTAAACAGGTGAAGGTCCGTAAGTTA,4.86,4.7,1.09,0.987,1.53,0.741,0.241,0.898,0.337,0.842
GCTAGCCGGCCATTTGGGTCACTCAATGACGGGC,0.149,1.18,-0.74,-1.42,-0.135,0.15,-0.217,0.452,-1.3,1.19
TCTTGTAGATCAAGCAGGTTAAGGAAGCCTGAGT,1.51,0.345,0.213,-0.0431,-0.0432,0.142,0.105,0.407,-0.315,0.0755
CCTACTAGGTCATGGTCAGCTAATCTACAGTATG,7.3,7.42,2.12,1.91,2.59,1.5,0.291,2.45,0.932,3.92
GCTTACGGGTCATAGGTTATAGCATGAATAGAAT,3.9,5.19,2.06,1.56,2.24,3.94,0.0944,5.79,0.0988,3.51
GCTTGTAGATCGAGGTTAAGAAAGACTAAGCTAA,0.155,0.569,-0.125,0.233,0.235,0.519,-0.12,1.03,0.293,0.634
ACTAGCAGGCCAAGTTTGGGTCACTGAAACAAAG,0.913,1.45,-0.659,-0.796,0.506,0.641,-0.0145,1.25,-0.321,2
CAAACTAGGCCAAAGGTCAAAGTCGAGCCAACCA,7.14,7.78,2.58,1.59,2.88,5.56,0.846,6.35,0.602,5.26
TCTAGTTGGTCAAAGGTCACTCACTCGAAATGCG,3.67,6.11,2.62,1.66,4.97,5.78,1.56,7.3,3.14,4.93
CTCGAAAGGTCGGTCGAGGTGAGTATACGGATAA,0.299,1.21,0.0612,-0.418,0.551,3.08,-0.312,2.59,-0.801,3.2
TCGAGTAGCTTAGTCGGGGCATTCAGCCAACATA,0.289,-0.763,-1.22,-0.887,-1.34,-0.503,-1.1,-0.495,-0.83,-0.355
AATATTAGTTGAGACGAGGGCAACCGATAGGTTG,0.326,0.882,0.648,0.786,1.36,1.71,1.48,1.4,2.43,1.26
